Values without a mark were called inactive. Inconclusive results are not listed. Calls of active or inactive are those of the source. Unless noted, calls come from the whole dose curve; as a rule, active = well fitted curve in either direction with a large enough effect (not every such curve was filed as active); inconclusive = small, poorly fitted or top-dose-only effect, or another doubt; inactive = flat fitted curve, though single readings scatter. A value given as a limit tells only on which side of the number the result lay.

For experiment [1], the target named is Lysosomal acid glucosylceramidase (Homo sapiens) (UniProt P04062). In words: Glucocerebrosidase-p2 (AID 348; in the data active = potency below about 10 µM; note: potency is the fitted concentration of half-maximal effect). As to conditions: purified GBA, blue fluorogenic substrate, 40 min. The method, boiled down:
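Normal human glucocerebrosidase (0.2 nM) with blue fluorogenic substrate (80 uM final) in citrate/phosphate pH 5.9 with 10mM sodium taurocholate, 0.01% tween-20; 40 min RT, NaOH/glycine stop; fluorescence Ex 365/Em 440; AC50 from a titration from 0.6 nM upwards.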

The target in experiment [2] is Cytochrome P450 1A2 (Homo sapiens) (UniProt P05177). In words: p450-cyp1a2 (AID 410; calls by dose curve; note: potency is the fitted concentration of half-maximal effect). As to conditions: recombinant CYP1A2, luciferin-ME demethylation, luminescence; series mostly up to 11.4 µM. The procedure, abridged:
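20nM CYP1A2, 100uM Luciferin-ME (=Km), 100mM KPO4; cpd 10 min RT; +NADPH regen, 60 min RT; stop/detect 20 min; luminescence. Normalized to furafylline 57 uM = full inhibition.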

Experiment [3] has as its target Glucocorticoid receptor (Homo sapiens) (UniProt P04150). In words: GR-GFP Redistribution (AID 450;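 active = compounds whose dose series gives a full or clear partial fitted curve of increased nuclear translocation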; note: potency is the fitted concentration of half-maximal effect). As to conditions: U2OS GR-GFP nuclear translocation, laser cytometry, 2 h.
The target is the same in experiment [4]. Nature of the experiment: GR-EFC Redistribution (AID 451; calls by dose curve; note: potency is the fitted concentration of half-maximal effect). As to conditions: CHO-K1 GR-EFC translocation, beta-gal luminescence, 2 h. The method, boiled down:
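CHO-K1 cells expressing nuclear EA and GR-ED fragments of b-gal; compounds titrated up to 46 uM final, 2 h at 37 C. GR nuclear translocation read as complemented b-gal luminescence after 1 h RT detection.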

The target of experiment [5] is 3',5'-cyclic-AMP phosphodiesterase 4B (Homo sapiens) (UniProt Q07343). In words: qHTS Assay for Inhibitors of PDE-IV (AID 607; active = well fitted activation curve with a large enough effect in the main read-out, with a control signal flat, not every such curve was filed as active; note: % of control where 0% means no effect). As to conditions: HEK293 ACTOne CNG channel cells, membrane potential fluorescence; series mostly up to 22.9 µM. The method, boiled down:
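Cell-based read-out of cAMP via a modified cyclic nucleotide-gated channel and membrane potential dye (535/590 nm) in HEK293 cells expressing PDE4 endogenously. Compounds tested up to 22.9 uM final; 100 uM RO 20-1724 reference.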

In experiment [6] the target is Cytochrome P450 3A4 (Homo sapiens) (UniProt P08684). In words: qHTS Assay for Activators of Cytochrome P450 3A4 (AID 885; active = well fitted curve in the direction sought with a large enough effect; an effect the other way counts as inactive or inconclusive; note: nearly all actives have a fitted effect of over 65% in size). As to conditions: recombinant CYP3A4, Luciferin-PPXE luminescence, 60 min; series mostly up to 11.4 µM. The procedure, abridged: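 Luminescent readout of luciferin formed from 25 uM Luciferin-PPXE (KM level) by 20 nM CYP3A4 in 200 mM KPO4, with 60 min NADPH-driven reaction at room temperature after 10 min compound exposure. Ketoconazole (57 uM) defined 100% inhibition.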

Experiment [7] in a line: qHTS Assay for Identification of Small Molecule Agonists for Hypoxia Response Element Signaling Pathway (AID 914; active = well fitted activation curve with a large enough effect in the signal ratio, with a control signal flat, not every such curve was filed as active; the % refers to the signal ratio; note: potency is the fitted concentration of half-maximal effect; for activation: % of control where 0% means no effect). As to conditions: ME-180 HRE-bla reporter, beta-lactamase ratio, CoCl2, 17 h; activation: hits give high values. The procedure, abridged:
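Cells were plated overnight, pin-dosed with compound in a titration series, co-stimulated with EC50 CoCl2 and incubated 17 hours at 37 degrees Celsius. CCF4 substrate was then loaded, and AC50 values came from the 460nm/530nm ratio.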
On the technique in general: Quantitative high-throughput screening tests each substance at several concentrations.

The nature of experiment [8]: NFAT Signaling Pathway (AID 444).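 Note: carbachol stimulus at about its EC50 of 1 µM final; % is set by controls: 0 for no effect and ±100 for the full control effect.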 As to conditions: Jurkat NFAT-bla M1, carbachol, beta-lactamase ratio, 5 h; at 7.69 µM (top of the series) unless noted. The method, boiled down: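 Jurkat cells with NFAT-driven β-lactamase reporter and co-expressed M1 receptor, stimulated with carbachol (final 1 uM, ~EC50), compound titration, 5 h at 37 °C. CCF4 loaded 1 h at RT; 460/530 nm ratio gave %activity and AC50.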

A short description of experiment [9]: Stat Signaling Pathway (AID 446).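 Note: ME-180 cervical cancer cells given 40 pM IL-6 alongside compound; SIE-controlled beta-lactamase reporter measured as 460/530 nm FRET emission ratio; % is set by controls: 0 for no effect and ±100 for the full control effect.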 As to conditions: ME-180 (cervical carcinoma) SIE beta-lactamase reporter, IL-6 stimulated, 5 h; at 7.69 µM (top of the series) unless noted. The procedure, abridged: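 FRET read-out (405 nm excitation, 460/530 nm emission) of a beta-lactamase reporter under a STAT-inducible element in ME-180 cervical carcinoma cells. Cells with compound receive 40 pM IL-6 for 5 h. Values are normalised to AC90 stimulation and AC90 JAK-inhibitor controls.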

Experiment [10] concerns the target Mitogen-activated protein kinase 10 (Mus musculus) (UniProt Q61831). In words: JNK3 AlphaScreen Assay (AID 530).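 Note: kinase came from lysate of stimulated human HepG2 cells; signal reports phosphorylation of biotinylated GST-cJun 1-79 at Ser73 with 10 µM ATP; % is set by controls: 0 for no effect and ±100 for the full control effect.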 As to conditions: JNK3 lysate, c-Jun phosphorylation; series mostly up to 11.4 µM. The procedure, abridged: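 HepG2 lysate (IL-1b/TNFa pre-activated) + biotin-GST-cJun 1-79 + anti-pSer73 cJun; cpd titration, 15 min RT; ATP 10 uM start; Tris pH 7.6, MgCl2, DTT, vanadate; beads in EDTA buffer; AlphaScreen.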
A general note: In Alpha technology, singlet oxygen from a donor bead excites a nearby acceptor bead.

For experiment [11], the target named is Cytochrome P450 2C19 (Homo sapiens) (UniProt P33261). Nature of the experiment: qHTS Assay for Inhibitors and Substrates of Cytochrome P450 2C19 (AID 899; active = well fitted curve in the direction sought with a large enough effect; an effect the other way counts as inactive or inconclusive; note: nearly all actives have a fitted effect of over 60% in size; note: potency is the fitted concentration of half-maximal effect; for activity, negative = inhibition: % is set by controls: 0 for no effect and ±100 for the full control effect). As to conditions: recombinant CYP2C19, luciferin-H EGE luminescence; series mostly up to 11.4 µM. The method, boiled down: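 Signal comes from luciferase acting on luciferin released by CYP2C19-mediated hydroxylation of Luciferin-H EGE, 10uM (KM). Assay mix: 5nM enzyme, 50mM KPO4; 60 min at 37C with NADPH regeneration. Data normalized against 57uM ketoconazole.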

Experiment [12] has as its target Cytochrome P450 2C9 (Homo sapiens) (UniProt P11712). Nature of the experiment: qHTS Assay for Inhibitors and Substrates of Cytochrome P450 2C9 (AID 883; active = well fitted curve in the direction sought with a large enough effect; an effect the other way counts as inactive or inconclusive; note: potency is the fitted concentration of half-maximal effect; nearly all actives have a fitted effect of over 60% in size). As to conditions: recombinant CYP2C9, luciferin-H luminescence, 60 min; series mostly up to 11.4 µM. The procedure, abridged:
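Signal: luciferase luminescence reporting luciferin produced by CYP2C9. Conditions: 10nM enzyme, Luciferin-H 100uM at KM, 25mM KPO4, 37C, 60 min NADPH-driven reaction. Reference: 57uM sulphaphenazole as 100% inhibition.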

Sequence of Cytochrome P450 2C19 (Homo sapiens) (P33261 whole entry, looked up): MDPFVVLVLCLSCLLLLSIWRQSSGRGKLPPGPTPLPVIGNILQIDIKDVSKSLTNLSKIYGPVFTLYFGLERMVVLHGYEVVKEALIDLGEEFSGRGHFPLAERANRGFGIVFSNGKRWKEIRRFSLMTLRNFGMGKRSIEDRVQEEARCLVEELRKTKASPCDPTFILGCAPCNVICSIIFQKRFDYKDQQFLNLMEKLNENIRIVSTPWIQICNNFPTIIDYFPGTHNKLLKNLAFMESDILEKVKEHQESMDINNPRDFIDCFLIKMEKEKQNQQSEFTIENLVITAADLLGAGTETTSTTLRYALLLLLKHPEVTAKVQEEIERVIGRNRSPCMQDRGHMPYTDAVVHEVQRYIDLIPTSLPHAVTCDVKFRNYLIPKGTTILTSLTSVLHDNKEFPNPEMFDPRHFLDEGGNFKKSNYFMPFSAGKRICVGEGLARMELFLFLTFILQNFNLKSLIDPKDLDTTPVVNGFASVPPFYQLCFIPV
Sequence of Lysosomal acid glucosylceramidase (Homo sapiens) (P04062 whole entry, looked up): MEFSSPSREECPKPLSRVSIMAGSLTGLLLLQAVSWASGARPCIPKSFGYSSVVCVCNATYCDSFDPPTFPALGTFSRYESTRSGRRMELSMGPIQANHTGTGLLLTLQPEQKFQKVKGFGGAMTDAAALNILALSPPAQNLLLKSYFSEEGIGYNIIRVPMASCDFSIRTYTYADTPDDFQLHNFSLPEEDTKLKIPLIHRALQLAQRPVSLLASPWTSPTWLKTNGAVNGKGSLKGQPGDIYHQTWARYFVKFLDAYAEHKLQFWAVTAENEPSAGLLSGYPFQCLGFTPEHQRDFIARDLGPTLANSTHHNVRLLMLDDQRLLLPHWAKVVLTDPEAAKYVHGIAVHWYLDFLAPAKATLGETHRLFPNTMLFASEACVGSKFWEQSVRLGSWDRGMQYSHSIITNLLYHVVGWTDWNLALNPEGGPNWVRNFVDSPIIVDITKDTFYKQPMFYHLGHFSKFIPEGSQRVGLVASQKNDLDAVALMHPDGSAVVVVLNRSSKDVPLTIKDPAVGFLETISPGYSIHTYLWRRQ
Sequence of Cytochrome P450 3A4 (Homo sapiens) (P08684 whole entry, looked up): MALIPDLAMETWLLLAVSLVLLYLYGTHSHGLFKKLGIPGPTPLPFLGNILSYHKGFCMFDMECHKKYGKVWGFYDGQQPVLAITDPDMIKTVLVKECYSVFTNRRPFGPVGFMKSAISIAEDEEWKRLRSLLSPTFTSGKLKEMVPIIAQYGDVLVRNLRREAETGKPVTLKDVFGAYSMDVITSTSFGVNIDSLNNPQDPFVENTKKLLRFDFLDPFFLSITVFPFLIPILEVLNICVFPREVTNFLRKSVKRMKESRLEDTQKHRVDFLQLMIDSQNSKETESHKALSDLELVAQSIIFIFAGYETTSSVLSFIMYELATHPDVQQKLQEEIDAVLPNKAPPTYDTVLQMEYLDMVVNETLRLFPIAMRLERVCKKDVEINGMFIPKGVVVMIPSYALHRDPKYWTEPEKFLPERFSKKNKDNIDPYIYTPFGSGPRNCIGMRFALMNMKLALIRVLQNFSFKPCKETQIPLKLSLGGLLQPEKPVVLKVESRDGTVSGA
Sequence of 3',5'-cyclic-AMP phosphodiesterase 4B (Homo sapiens) (Q07343 whole entry, looked up): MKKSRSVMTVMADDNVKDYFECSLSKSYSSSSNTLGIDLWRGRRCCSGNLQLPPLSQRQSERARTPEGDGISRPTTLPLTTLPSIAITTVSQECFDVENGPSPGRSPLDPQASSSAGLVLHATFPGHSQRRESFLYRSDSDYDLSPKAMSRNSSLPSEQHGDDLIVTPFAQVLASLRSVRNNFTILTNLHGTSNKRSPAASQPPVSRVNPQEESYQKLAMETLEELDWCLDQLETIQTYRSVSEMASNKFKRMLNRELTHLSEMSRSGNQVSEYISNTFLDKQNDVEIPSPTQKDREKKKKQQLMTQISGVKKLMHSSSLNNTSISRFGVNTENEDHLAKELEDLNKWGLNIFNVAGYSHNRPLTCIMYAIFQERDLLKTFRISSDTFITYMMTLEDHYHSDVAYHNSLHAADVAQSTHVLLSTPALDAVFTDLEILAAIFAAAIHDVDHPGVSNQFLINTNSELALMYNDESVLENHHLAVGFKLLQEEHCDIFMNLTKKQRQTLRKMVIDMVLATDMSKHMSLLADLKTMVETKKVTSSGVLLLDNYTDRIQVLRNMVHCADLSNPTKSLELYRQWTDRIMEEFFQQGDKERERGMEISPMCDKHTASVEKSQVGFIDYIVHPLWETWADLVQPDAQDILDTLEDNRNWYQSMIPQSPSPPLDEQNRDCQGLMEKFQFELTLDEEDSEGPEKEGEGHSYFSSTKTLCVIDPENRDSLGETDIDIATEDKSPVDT
Sequence of Glucocorticoid receptor (Homo sapiens) (P04150 whole entry, looked up): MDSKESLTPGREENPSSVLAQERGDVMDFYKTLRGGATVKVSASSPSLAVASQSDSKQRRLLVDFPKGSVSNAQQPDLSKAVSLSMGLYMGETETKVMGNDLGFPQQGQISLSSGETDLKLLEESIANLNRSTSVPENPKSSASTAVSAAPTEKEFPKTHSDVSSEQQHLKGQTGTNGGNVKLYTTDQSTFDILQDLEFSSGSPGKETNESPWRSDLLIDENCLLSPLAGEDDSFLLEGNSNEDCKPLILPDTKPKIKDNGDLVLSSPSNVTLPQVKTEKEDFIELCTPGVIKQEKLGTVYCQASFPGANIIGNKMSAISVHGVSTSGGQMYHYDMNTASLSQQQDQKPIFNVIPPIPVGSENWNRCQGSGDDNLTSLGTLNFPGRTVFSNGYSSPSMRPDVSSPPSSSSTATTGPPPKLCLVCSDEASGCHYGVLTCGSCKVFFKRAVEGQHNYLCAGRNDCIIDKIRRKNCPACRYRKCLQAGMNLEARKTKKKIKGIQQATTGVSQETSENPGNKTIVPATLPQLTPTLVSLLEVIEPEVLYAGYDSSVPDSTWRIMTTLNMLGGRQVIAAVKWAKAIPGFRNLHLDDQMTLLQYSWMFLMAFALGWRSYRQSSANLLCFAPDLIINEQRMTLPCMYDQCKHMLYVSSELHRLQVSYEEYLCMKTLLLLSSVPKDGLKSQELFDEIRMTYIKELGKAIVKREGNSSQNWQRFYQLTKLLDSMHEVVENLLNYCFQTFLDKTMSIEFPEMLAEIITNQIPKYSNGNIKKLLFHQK
Sequence of Cytochrome P450 2C9 (Homo sapiens) (P11712 whole entry, looked up): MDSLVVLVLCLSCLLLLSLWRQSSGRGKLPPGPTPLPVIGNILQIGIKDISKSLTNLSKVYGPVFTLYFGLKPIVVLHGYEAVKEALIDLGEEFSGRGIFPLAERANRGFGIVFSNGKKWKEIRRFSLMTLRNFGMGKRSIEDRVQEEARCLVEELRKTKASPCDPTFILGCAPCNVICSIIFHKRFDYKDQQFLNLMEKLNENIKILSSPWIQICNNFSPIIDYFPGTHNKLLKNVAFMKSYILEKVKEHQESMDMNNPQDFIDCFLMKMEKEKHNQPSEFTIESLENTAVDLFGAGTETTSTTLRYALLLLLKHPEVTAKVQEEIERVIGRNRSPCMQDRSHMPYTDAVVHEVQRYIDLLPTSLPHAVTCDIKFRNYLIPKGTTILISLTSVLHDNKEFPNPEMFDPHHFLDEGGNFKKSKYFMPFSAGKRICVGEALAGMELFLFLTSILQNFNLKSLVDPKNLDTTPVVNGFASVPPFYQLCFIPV
Sequence of Cytochrome P450 1A2 (Homo sapiens) (P05177 whole entry, looked up): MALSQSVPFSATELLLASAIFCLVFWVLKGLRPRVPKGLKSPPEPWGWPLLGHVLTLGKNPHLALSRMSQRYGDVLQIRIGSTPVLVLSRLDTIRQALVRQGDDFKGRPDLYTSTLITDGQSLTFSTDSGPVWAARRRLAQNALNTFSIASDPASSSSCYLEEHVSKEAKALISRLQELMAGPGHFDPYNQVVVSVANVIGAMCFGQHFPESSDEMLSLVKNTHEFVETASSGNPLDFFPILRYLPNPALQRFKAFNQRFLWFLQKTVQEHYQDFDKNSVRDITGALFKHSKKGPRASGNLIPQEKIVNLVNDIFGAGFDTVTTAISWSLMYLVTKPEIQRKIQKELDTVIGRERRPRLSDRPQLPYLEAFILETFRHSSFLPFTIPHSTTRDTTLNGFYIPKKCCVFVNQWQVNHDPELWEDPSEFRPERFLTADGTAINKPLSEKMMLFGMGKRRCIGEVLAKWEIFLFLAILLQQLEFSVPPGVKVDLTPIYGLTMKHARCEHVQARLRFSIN

On to `O=c1c(-c2ccccc2)nc2cnc(N3CCNCC3)nc2n1Cc1ccc(F)cc1`, for which the Potency was more than 11.4 µM in [1]; 20 µM (active) in [2]; more than 9.22 µM in [3]; more than 46 µM in experiment [4]; 3.16 µM (active) in experiment [7]. For the same molecule, the Potency entry in [5] and in [6] was “inactive” each time.
In the case of `OCCN[C@@H]1c2cc(Cl)ccc2-c2c(Cl)cc(Cl)cc21`, the Potency is more than 11.4 µM in experiment [1], more than 46 µM in [3] and more than 9.22 µM in experiment [4]. In [8], the activity change, negative = inhibition was -8.6%. Moreover, in experiment [9], the activity, negative = inhibition was 4.1%. Besides, the Potency entry in [10] and in [5] was “inactive” each time.
Regarding `O=c1c(CCc2ccccc2)nc2cnc(Oc3ccccc3)nc2n1C[C@H]1CCCO1`, the Potency in experiment [1] was more than 11.4 µM; in experiment [3] it was more than 9.22 µM; in experiment [4], more than 46 µM. In addition, in experiment [8], the activity change, negative = inhibition is -10.8%. Moreover, in experiment [9], the activity, negative = inhibition was -18.9%. Also, the Potency entry in experiment [5] and in experiment [6] was “inactive” throughout. For the same molecule, the activation in [7] was -12.6%.
Turning to `COc1ccc(N(CC(=O)O)N=O)cc1`, the Potency in experiment [1] is more than 11.4 µM; in [3] it was more than 46 µM; in experiment [4], more than 9.22 µM. Also, in [8], the activity change, negative = inhibition was 11.2%. In [9], the activity, negative = inhibition was 2.83%. For the same molecule, the Potency entry in [10], in [5] and in [11] was “inactive” each time. Also, the activation in experiment [7] was 10.3%.
Regarding `CN(Cc1ccccc1)Cn1ccnc1`, the Potency in experiment [1] was more than 11.4 µM; in experiment [3], more than 46 µM; in experiment [4], more than 9.22 µM; in experiment [12], 2.51 µM (active); in [11], 2 µM (active). In addition, the activity change, negative = inhibition in experiment [8] was -1.18%. Besides, the activity, negative = inhibition in experiment [9] was 10.2%. The Potency entry in [10], in experiment [5] and in experiment [6] was “inactive” each time.
As to `O=C1/C(=C/c2ccccc2)[C@@H](NC2CCCCC2)c2ccccc21`, the Potency in experiment [1] was more than 11.4 µM; in experiment [2] it was 1 µM (active); in [4], more than 9.22 µM; in [12] it was 3.98 µM (active); in experiment [11], 1.26 µM (active). Moreover, the Potency entry in [10], in experiment [5] and in [6] was “inactive” each time.
For `CCNc1ncc2nc(CCc3ccccc3)c(=O)n(-c3ccc(OC)cc3)c2n1`, the Potency in experiment [1] was more than 11.4 µM; in [3], more than 9.22 µM; in [4] it was more than 46 µM. For the same molecule, the activity change, negative = inhibition in experiment [8] was -12.3%. Also, in experiment [9], the activity, negative = inhibition was -3.89%. Besides, the Potency entry in experiment [10] and in experiment [6] was “inactive” throughout. Further, in experiment [7], the activation was -1.93%.
`O=C(Nc1ccc(-c2cn3ccccc3n2)cc1)c1cc(Br)ccc1O`: the Potency in [1] was more than 11.4 µM; in experiment [3] it was more than 46 µM; in [4], more than 9.22 µM. In addition, the activity change, negative = inhibition in experiment [8] was 1.22%. For the same molecule, in [9], the activity, negative = inhibition is -0.935%. Also, the Potency result in experiment [10] and in [5] was “inactive” in each case.
Take `N#CCCn1c(=O)c(-c2ccc(F)cc2)nc2cnc(Oc3ccccc3)nc21`: the results for the Potency in experiment [1], in [3] and in [4] were more than 11.4 µM, more than 9.22 µM and more than 46 µM, respectively. Further, the activity change, negative = inhibition in [8] is -6.96%. The activity, negative = inhibition in experiment [9] is -5.37%. For the same molecule, the Potency entry in experiment [10] and in experiment [5] was “inactive” each time.

The values above are taken from PubChem BioAssay (NCATS).
